Results: PubChem BioAssay AID1259312 (Keith Lab, Institute of Cancer Science, University of …, 2017)
About 200 (4.4%) of roughly 4,500 compounds were called active.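 Rule for the calls: active = cell survival measured by absorbance rises more than 2.5-fold over infected cells without compound; inactive = the rest.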 For the sample, actives were picked, then their nearest neighbours and some compounds at random.

Test: survival after telomere uncapping, modulators, primary screen, cell-based (AID 1259312);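 note: virus expresses mutant telomerase RNA that uncaps telomeres and kills cells; compound added 2 days after infection so exposure lasts 3 days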
Conditions: HCT116 + Ad-hTR-mut, MTT, 5 d; at 10 µM, stronger effect = higher value

**Q.** Which fold change does the source give for `[O-][n+]1onc(C(c2ccccc2)c2ccccc2)c1C(c1ccccc1)c1ccccc1` here?
**A.** Its fold change is -1.76 (inactive).

**Q.** For `Cc1ccc(S(=O)(=O)NC2CCCC2)cc1`, which fold change is on record?
**A.** Its fold change is -1.31 (inactive).

**Q.** With `N#C/C(=C/c1ccncc1)C(N)=S` as the molecule, how does the fold change read?
**A.** Its fold change is -1.8 (inactive).

**Q.** Which fold change does the source give for `CCOC(=O)c1sc(N)nc1C` here?
**A.** The fold change was 1.75 (inactive).

**Q.** With `C=CC[C@H]1CC=C[C@H](CC=C)N1C(C)=O` as the molecule, how does the fold change read?
**A.** Its fold change is -1.11 (inactive).

**Q.** Which fold change does the source give for `N#CC1=C(N)C(C#N)=c2s/c(=C/c3cccc(F)c3)c(=O)n2C1c1cccc(F)c1` (configuration not stated) here?
**A.** Its fold change is 3.89 (active).

**Q.** Which fold change does the source give for `Cc1cc2c(cc1C)-c1c(ssc1=Nc1ccc(S(N)(=O)=O)cc1)C(C)(C)N2` here?
**A.** The fold change was -1.69 (inactive).

**Q.** Which fold change does the source give for `COc1ccc(C2Oc3ccccc3C3CC(c4ccccc4)=NN32)cc1` (configuration not stated) here?
**A.** Its fold change is -1.84 (inactive).

**Q.** Which fold change does the source give for `COC(=O)Nc1ncc(CN2CCOCC2)s1` here?
**A.** Its fold change is -2.39 (inactive).

**Q.** With `c1csc(-c2nc3sc(-c4cccs4)nc3s2)c1` as the molecule, how does the fold change read?
**A.** The fold change was -2.65 (inactive).

**Q.** With `Cc1cc(C)c2oc(-c3cc(N)ccc3Cl)nc2c1` as the molecule, how does the fold change read?
**A.** Its fold change is 1.24 (inactive).

**Q.** With `O=C1N=C(N2CCCC2)S/C1=C\c1ccc(Cl)cc1` as the molecule, how does the fold change read?
**A.** Its fold change is -1.52 (inactive).

**Q.** With `Brc1ccc(-c2csc(Nc3ccccc3)n2)cc1` as the molecule, how does the fold change read?
**A.** The fold change was -1.95 (inactive).

**Q.** With `O=S(=O)(c1ccccc1)N1CCc2ccccc21` as the molecule, how does the fold change read?
**A.** The fold change was -1.19 (inactive).

**Q.** With `O=[N+]([O-])c1ccc(N2CCOCC2)c(S(=O)(=O)N2CCOCC2)c1` as the molecule, how does the fold change read?
**A.** Its fold change is -1.09 (inactive).

**Q.** For `c1ccc(-c2noc(CSc3nnnn3-c3ccccc3)n2)cc1`, which fold change is on record?
**A.** Its fold change is -1.1 (inactive).

**Q.** With `NNC(=O)COc1ccc2c(c1Br)CCCC2` as the molecule, how does the fold change read?
**A.** The fold change was 2.77 (active).

**Q.** With `Cc1cccc(N2CCC(N=CN3CCOCC3)=N2)c1` as the molecule, how does the fold change read?
**A.** Its fold change is 2.57 (active).

**Q.** Which fold change does the source give for `CCN(CC)CCCN1c2ccccc2Sc2ccc(C(F)(F)F)cc21` here?
**A.** The fold change was 5.26 (active).

**Q.** For `COC(=O)NNC(=O)CCCOc1ccc(Cl)cc1Cl`, which fold change is on record?
**A.** Its fold change is 1.34 (inactive).

**Q.** With `c1ccc(-c2ccc(CSc3nc4ccccc4o3)cc2)cc1` as the molecule, how does the fold change read?
**A.** The fold change was -1.02 (inactive).

**Q.** Which fold change does the source give for `NC(=O)c1c(NC(=O)C2COc3ccccc3O2)sc2c1CCCC2` (configuration not stated) here?
**A.** The fold change was -1.9 (inactive).

**Q.** For `O=C1Nc2ccccc2C1=Nc1ccc(SC(F)F)cc1`, which fold change is on record?
**A.** Its fold change is “active”.

**Q.** Which fold change does the source give for `CCCCNC(=O)Cn1cc([N+](=O)[O-])cn1` here?
**A.** Its fold change is -2.9 (inactive).

**Q.** Which fold change does the source give for `Nc1cc(N2CCOCC2)ccc1[N+](=O)[O-]` here?
**A.** The fold change was 3.38 (active).

**Q.** With `COC(=O)CCC(C)C1CCC2C3C(C[C@H](O)C12C)C1(C)CC[C@@H](O)CC1C[C@H]3O` (some centres not stated) as the molecule, how does the fold change read?
**A.** The fold change was 4.26 (active).

**Q.** For `CN(c1ccccc1)c1nc(N)nc(CSc2nnc(-c3ccc(F)cc3)n2C)n1`, which fold change is on record?
**A.** Its fold change is 1.9 (inactive).

**Q.** With `O=C(CCCc1c[nH]c2ccccc12)NCCSc1ccccc1` as the molecule, how does the fold change read?
**A.** The fold change was -1.53 (inactive).

**Q.** Which fold change does the source give for `NS(=O)(=O)c1ccc(N=Cc2cccs2)cc1` here?
**A.** The fold change was 5.47 (active).

**Q.** Which fold change does the source give for `Oc1[nH]c(=S)sc1/C=C/C=C/C=Nc1ccccc1` here?
**A.** Its fold change is “inactive”.

**Q.** For `CC1Oc2ccc(S(=O)(=O)NCCCn3ccnc3)cc2NC1=O` (configuration not stated), which fold change is on record?
**A.** The fold change was 1.47 (inactive).

**Q.** Which fold change does the source give for `O=c1[nH]c(O)c(C=Nc2cc(Cl)ccc2O)c(=O)[nH]1` here?
**A.** Its fold change is “inactive”.

**Q.** With `O=C(Cn1c(C(F)(F)F)nc2ccccc21)NC1CCCCC1` as the molecule, how does the fold change read?
**A.** Its fold change is -1.95 (inactive).

**Q.** For `CC(=O)Nc1sc2c(c1C#N)CCCC2`, which fold change is on record?
**A.** The fold change was 1.19 (inactive).

**Q.** With `Clc1cccc(N=Cc2cc3ccccc3nc2Cl)c1Cl` as the molecule, how does the fold change read?
**A.** Its fold change is 3.42 (active).

**Q.** For `O=C(CC(c1ccc(Cl)c(Cl)c1)C1CCCCCC1=O)c1ccc(Cl)cc1` (configuration not stated), which fold change is on record?
**A.** Its fold change is -1.72 (inactive).

**Q.** For `N#CCN(CC#N)C(=O)c1cccs1`, which fold change is on record?
**A.** Its fold change is 4.34 (active).

**Q.** For `CC1(C)[C@H]2CCC1(CS(=O)(=O)N(C1CCCCC1)C1CCCCC1)C(O)C2` (some centres not stated), which fold change is on record?
**A.** The fold change was -1.17 (inactive).

**Q.** Which fold change does the source give for `C/C(=N/Nc1ccc([N+](=O)[O-])cc1)c1ccc(/C(CCl)=N/Nc2ccc([N+](=O)[O-])cc2)s1` here?
**A.** The fold change was -1.04 (inactive).

**Q.** Which fold change does the source give for `N=C1S/C(=C/c2cn[nH]c2-c2ccc(F)cc2)C(=O)N1c1nonc1N` here?
**A.** The fold change was -1.44 (inactive).

**Q.** For `COC(=O)C1=C(C(=O)OC)SC2(S1)C(C(=O)OC)=C(C(=O)OC)SC1=C2c2cc(OC)ccc2NC1(C)C`, which fold change is on record?
**A.** The fold change was 1.52 (inactive).

**Q.** With `COC1OC2COC(c3ccccc3)OC2C(O)C1OS(=O)(=O)c1ccc(C)cc1` (configuration not stated) as the molecule, how does the fold change read?
**A.** Its fold change is 2.36 (inactive).

**Q.** Which fold change does the source give for `O=[N+]([O-])c1ccc2nc(CSc3nc4ccc(Br)cc4[nH]3)[nH]c2c1` here?
**A.** Its fold change is 3.33 (active).

**Q.** For `CC1(C)CC(=O)C2=C(C1)OC(N)=C(C#N)C2c1cc(Br)cs1` (configuration not stated), which fold change is on record?
**A.** The fold change was -1.65 (inactive).

**Q.** For `COc1ccc(C2C3CCC=C3C(C#N)=C(N)C2(C#N)C#N)c(OC)c1` (configuration not stated), which fold change is on record?
**A.** The fold change was 1.26 (inactive).

**Q.** With `O=C(O)CCn1cnnn1` as the molecule, how does the fold change read?
**A.** The fold change was -1.36 (inactive).

**Q.** With `O=C(Nc1ccc(F)cc1)Nc1nncs1` as the molecule, how does the fold change read?
**A.** The fold change was -1.15 (inactive).

**Q.** Which fold change does the source give for `Nc1cc(Cl)ccc1N1CCOCC1` here?
**A.** The fold change was 1.23 (inactive).

**Q.** With `O=S(=O)(c1ccc(Cl)cc1)N1CCOC1C(Cl)(Cl)Cl` (configuration not stated) as the molecule, how does the fold change read?
**A.** The fold change was -2.17 (inactive).

**Q.** Which fold change does the source give for `O=C(Nc1ccc(Br)cc1Br)C(Cl)Cl` here?
**A.** Its fold change is -6.77 (inactive).

**Q.** With `O=C1CCCC2=C1C(c1ccco1)C1=C(N2)c2ccccc2C1=O` (configuration not stated) as the molecule, how does the fold change read?
**A.** The fold change was -5.38 (inactive).

**Q.** For `CCOc1ccc2c(c1)-c1c(sn(-c3ccc(OC)cc3)c1=S)C(C)(C)N2`, which fold change is on record?
**A.** Its fold change is -1.06 (inactive).

**Q.** Which fold change does the source give for `Oc1ccc(Br)cc1C=Nc1ccc(Cl)cn1` here?
**A.** The fold change was “inactive”.

**Q.** For `CCCCCCCCCCCCCCCC(=O)O`, which fold change is on record?
**A.** Its fold change is 1.25 (inactive).

**Q.** With `Oc1ccc2ccccc2c1/C=N/c1nccs1` as the molecule, how does the fold change read?
**A.** Its fold change is “active”.

**Q.** For `CC(=O)Nc1ccc2nc(SCC(=O)Nc3nccs3)sc2c1`, which fold change is on record?
**A.** Its fold change is -1.04 (inactive).

**Q.** Which fold change does the source give for `Cc1cc2ccc(=O)oc2cc1OC[C@@H](O)C(C)(C)O` here?
**A.** Its fold change is -1.35 (inactive).

**Q.** Which fold change does the source give for `CCCN=C(CC)c1c(C(F)(F)F)[nH]n(-c2nc3ccccc3s2)c1=O` here?
**A.** The fold change was “inactive”.

**Q.** With `O=[N+]([O-])c1cc(Br)cc(C=Nc2ccc(N=Cc3cc(Br)cc([N+](=O)[O-])c3O)cc2)c1O` as the molecule, how does the fold change read?
**A.** Its fold change is “inactive”.

**Q.** With `O=c1ccn([C@H]2CCC(CO)O2)c(=O)[nH]1` (some centres not stated) as the molecule, how does the fold change read?
**A.** The fold change was -1.46 (inactive).

**Q.** For `CC1=C(C2=C(C)C(C(C)C)C3=C(C(=O)C(O)C3O)C2O)C(O)C2=C(C(O)C(O)C2=O)C1C(C)C` (configuration not stated), which fold change is on record?
**A.** Its fold change is -1.99 (inactive).

**Q.** With `O=[N+]([O-])c1ccc(Cl)cc1SCCO` as the molecule, how does the fold change read?
**A.** The fold change was 3.06 (active).

**Q.** With `O=S(=O)(c1ccccc1)N1CCN(Cc2ccc3c(c2)OCO3)CC1` as the molecule, how does the fold change read?
**A.** Its fold change is -4.81 (inactive).

**Q.** With `O=S1(=O)CCC(SCc2nnc(-c3ccccc3)o2)C1` (configuration not stated) as the molecule, how does the fold change read?
**A.** Its fold change is -1.78 (inactive).

**Q.** For `CC1(C)CC(=O)C2=C(C1)OC(N)=C(C#N)C2c1cccs1` (configuration not stated), which fold change is on record?
**A.** Its fold change is 4.33 (active).

**Q.** For `CCCCCCCN=C(C)c1c(C(F)(F)F)[nH]n(-c2nc3ccccc3s2)c1=O`, which fold change is on record?
**A.** The fold change was “active”.

**Q.** With `CC1(C)O[C@@H]2[C@H](O1)[C@@H](CO)O[C@H]2n1cnc2c(N)ncnc21` as the molecule, how does the fold change read?
**A.** Its fold change is -1.14 (inactive).

**Q.** For `COc1nc(-c2ccccc2)cc(-c2ccccc2)c1C#N`, which fold change is on record?
**A.** The fold change was 1.46 (inactive).

**Q.** Which fold change does the source give for `CCCOc1ccccc1N=c1ssc2c1-c1cc(C)c(C)cc1NC2(C)C` here?
**A.** Its fold change is -3.58 (inactive).

**Q.** For `C/C(Cn1nnc2ccccc21)=N\NC(=O)c1c[nH]c2ccccc12`, which fold change is on record?
**A.** Its fold change is -2.58 (inactive).

**Q.** For `Nc1nc(=S)n(-c2ccccc2)[nH]1`, which fold change is on record?
**A.** Its fold change is -2.51 (inactive).

**Q.** Which fold change does the source give for `N#CC1=C(N)C(C#N)(C#N)C(c2ccc(Cl)cc2Cl)C2CCCC=C12` (configuration not stated) here?
**A.** Its fold change is -4.43 (inactive).

**Q.** Which fold change does the source give for `O=S(=O)(Nc1cccc(F)c1)c1ccc(F)cc1` here?
**A.** Its fold change is -1.33 (inactive).

**Q.** For `O=C1c2ccc([N+](=O)[O-])cc2C(=O)N1Cc1nc2ccccc2c(=O)o1`, which fold change is on record?
**A.** Its fold change is -5.24 (inactive).

**Q.** Which fold change does the source give for `O=C1C=CC(=O)N1c1cc(Cl)cc(Cl)c1` here?
**A.** Its fold change is -1.38 (inactive).

**Q.** For `Clc1ccc(CSc2nnc(-c3cccc(Br)c3)o2)c(Cl)c1`, which fold change is on record?
**A.** Its fold change is 2.77 (active).

**Q.** Which fold change does the source give for `CN(C)CCNc1ccc(Cl)cc1[N+](=O)[O-]` here?
**A.** Its fold change is 1.53 (inactive).
